Screening results (PubChem BioAssay)
Sampled rows, rich in hits. Any-hit rate of the full collection: about 9.9%.
KB-V1 cytotox – KB-V1 MDR subline cytotoxicity; KB-V1 MDR cells viability, CellTiter-Glo, 72 h; Potency, µM (series often up to 46.1 µM), actives largely listed as cytotoxic; 400,000 compounds, 3.4% hits; further: potency means the concentration at half of the fitted maximal effect; on the % scale 0 is the no-effect control and ±100 the full control effect; nearly all actives have a fitted effect of over 60% in size
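Cytotoxicity toward P-gp-expressing KB-V1 cells was determined as loss of CellTiter-Glo luminescence after 72 h at 37 degrees C. Compounds were tested in quantitative HTS format across a concentration range, with curves fitted to normalized data.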
SW480 rereplic – DNA re-replication induction in SW480 cells; SW480 DNA re-replication, Hoechst DNA content imaging, 48 h; Potency, µM (highest dose often 46.1 µM), for the others: at the top dose re-replication activation, most hits filed as activators; 340,000 compounds, 1.8% hits; further: potency means the concentration at half of the fitted maximal effect; % of control where 0% means no effect; nearly all actives have a fitted effect of over 55% in size
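SW480 cells exposed to compounds for 48 hr at 37 C, 5% CO2, then Hoechst-stained 40 min. Nuclear DNA content imaged by fluorescence scanning (405 nm excitation, 500-530 nm emission); re-replication scored as increased high-intensity nuclei.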
IL-1B inflam inh – blocks inflammasome-driven IL-1 beta release. THP-1 LPS/ATP IL-1B secretion, AlphaLISA, 16 h; stronger effect = lower value. activity change, % at 57.5 µM. 360,000 compounds, 4.7% hits; in the data active means activity change below about -50%; inconclusive means mostly about -30% to -49%; further: on the % scale 0 is the no-effect control and ±100 the full control effect
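Secreted IL-1B measured by AlphaLISA bead assay after 16 h compound exposure of THP-1 cells; compounds (final up to 57.5 uM) added 1 h before LPS (250 ng/mL) and ATP (1.25 mM) stimulation; lower signal means less secretion.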
MCF10A rereplic – inducers of DNA re-replication in MCF 10A breast cells | MCF 10A DNA re-replication, Hoechst nuclear intensity, 48 h | Potency, µM (titrated, usually from 46.1 µM), for the others: top-dose activity, positive = re-replication, actives largely listed as activators | 350,000 compounds, 2.9% hits | AID 624296; further: potency means the concentration at half of the fitted maximal effect; % of control where 0% means no effect; nearly all actives have a fitted effect of over 50% in size
KB-3-1 cytotox – KB-3-1 parental cell cytotoxicity. 400,000 compounds, 1.4% hits. KB-3-1 viability, CellTiter-Glo ATP luminescence, 72 h. AID 1347075. Potency, µM (highest dose often 46.1 µM), most hits filed as cytotoxic; further: potency means the concentration at half of the fitted maximal effect; on the % scale 0 is the no-effect control and ±100 the full control effect; nearly all actives have a fitted effect of over 60% in size
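KB-3-1 parental drug-naive adenocarcinoma cells in DMEM/10% FBS, incubated 72 h at 37 C with pin-transferred compounds across a concentration series. Viability by CellTiter-Glo luminescence; concentration-response curves fitted after normalization.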
* marks the source's active call; other numbers are inactive results; i = inactive; ? = inconclusive; nt = no result shown. Unless noted, the call rests on the fitted dose curve; in most records, active means well fitted curve in the direction sought with a large enough effect; inconclusive means small, poorly fitted or top-dose-only effect, or another doubt; inactive means no such curve, though single readings can be large; an effect the other way counts as inactive or inconclusive.

SMILES	KB-V1 cytotox	SW480 rereplic	IL-1B inflam inh	MCF10A rereplic	KB-3-1 cytotox
CC(=O)c1ccc(OC(=O)/C=C/c2ccccc2)cc1	?	1.0%	-5.3	0.2%	i
CCn1nnnc1NCc1ccc(SC)cc1	i	?	-77.5*	5.8%	i
COc1ccccc1C(=O)NN=C1CCN(Cc2ccccc2)CC1	i	-1.1%	-4.6	0.1%	i
COc1cc(C(=O)N2CCN(c3cccc(C(F)(F)F)c3)CC2)ccc1OCC(=O)N1CCOCC1	18.4µM*	-3.6%	-10.3	0.3%	i
CCN1C/C(=C/c2ccc(OC)c(O)c2)C(=O)/C(=C/c2ccc(OC)c(O)c2)C1	?	?	-72.0*	?	i
Cc1cc(-c2ccccc2)n2nc(N)nc2n1	i	-13.1%	-15.8	?	i
NC(=S)c1cc2ccc(O)cc2oc1=O	i	10.3µM*	19.2	20.6µM*	i
CN1C(=O)/C(=C\C(=O)c2cccs2)c2ccccc21	?	-71.4%	-103.1*	?	?
CC(Oc1ccccc1)C(=O)N1CCN=C1SCc1ccc(F)cc1 (stereo unspecified)	?	-19.8%	-9.6	-0.5%	i
O=C1/C(=C/c2cccs2)SC(=S)N1c1cccc(O)c1	i	0.8%	-2.8	?	i
Cc1ccc(S(=O)(=O)Nc2cccc(C(=O)NC3CCN(Cc4ccccc4)CC3)c2)cc1F	i	?	-66.1*	?	i
CC(C)(C)NCc1cc(Cl)ccc1OCc1ccccc1F	i	-5.8%	-144.0*	18.9%	i
COc1c(C)cc(Br)cc1C(=O)Nc1ccccc1N1CCN(C(=O)c2ccccc2)CC1	23.1µM*	1.8%	13.5	0.9%	?
Cc1cccc(-c2nc(C)c(CCNC(=O)C(=O)Nc3cccc(Cl)c3C)s2)c1	i	nt	nt	nt	i
Cc1cccc(-c2cc3nc4c(c(N5CCCC(O)C5)n3n2)CCC4)c1 (stereo unspecified)	?	6.5%	nt	3.6%	i
COC(=O)C1=C(C)N(Cc2ccccc2)C(=NCc2cccc(C(F)(F)F)c2)N[C@H]1c1cccc(F)c1	?	?	-103.7*	11.6µM*	?
COc1ccccc1C(=O)N1c2ccccc2Sc2ccccc21	?	?	12.1	23.1µM*	20.6µM*
Cc1cc(C)cc(NS(=O)(=O)c2ccc(NC(=S)NC(=O)c3ccc(Br)o3)cc2)c1	18.4µM*	3.8%	-8.4	-6.4%	?
Cc1cccc(N2CCN(S(=O)(=O)c3cc(-c4cc(C)no4)ccc3C)CC2C)c1 (stereo unspecified)	?	10.3µM*	0.0	3.26µM*	?
Cc1ccc(S(=O)(=O)N(CCCc2c(C)nc[nH]c2=O)c2ccccc2)cc1	i	-6.8%	-8.5	2.9%	i
O=c1ccc2cc3c(-c4ccccc4)coc3cc2o1	6.51µM*	0.4%	-4.5	23.1µM*	18.4µM*
COc1ccccc1-c1ccc2c(c1)C(C)(Cc1ccc(Cl)cc1)C(=O)N2 (stereo unspecified)	i	nt	7.1	nt	i
Cc1ccc2c(C)c(C(=O)N3CCN(c4cnccn4)CC3)oc2c1C	nt	-6.6%	-62.9*	9.0%	nt
Cc1ccc(S(=O)(=O)NCCC(=O)Nc2cccc(Cl)c2)cc1	16.4µM*	0.291µM*	-15.8	0.0%	i
CC(Oc1ccc(Cl)cc1Cl)c1ccn[nH]1 (stereo unspecified)	i	-3.7%	-16.9	18.1%	i
SMILES	KB-V1 cytotox	SW480 rereplic	IL-1B inflam inh	MCF10A rereplic	KB-3-1 cytotox
OCC1(CCOc2ccccc2)CCN(Cc2nc3ccc(F)cc3[nH]2)CC1	?	-4.0%	1.6	-0.7%	i
Cc1ccc(CSc2sc(C(=O)c3ccccc3)c(N)c2C#N)cc1	i	-3.3%	26.5	?	i
O=C1CC(c2ccc(Cl)cc2)N=C(NC(=O)c2ccccc2)N1 (stereo unspecified)	i	nt	nt	nt	i
NS(=O)(=O)c1ccc(N=Nc2c(-c3ccccc3)[nH]n(-c3nc(-c4ccccc4)cs3)c2=O)cc1	20.6µM*	2.91µM*	?	?	?
N/C(=N\OC(=O)Nc1ccccc1)c1ncc([N+](=O)[O-])s1	?	?	-64.3*	?	?
O=c1oc(CCO)cc2ccccc12	i	-26.4%	0.3	3.7%	i
NC(=O)N1c2ccccc2C=Cc2ccccc21	i	-3.7%	31.3	?	i
COc1ccc(-c2cc(C(=O)Nc3cccnc3)no2)cc1OC	?	-57.5%	3.8	3.2%	i
O=S(=O)(/N=C(\Sc1ccccc1)c1ccccc1)c1ccc(Cl)cc1	i	9.3%	-52.6*	-4.7%	i
CC(C)c1nc(SCC(=O)NC2CCCCC2)c2ccccc2n1	i	4.1%	-6.8	1.2%	i
OC(c1ccc(Cl)c(F)c1)c1ncc(-c2ccccc2F)[nH]1 (stereo unspecified)	i	nt	46.1	nt	i
O=c1[nH]c(/C=C/c2ccccn2)nc2ccccc12	i	?	-81.4*	?	i
COc1ccc(NC(=O)CC2CCCCC2)cc1OC	i	7.31µM*	14.7	5.8µM*	i
COCCOC(=O)C1=C(C)NC(C)=C(C(=O)OC(C)C)C1c1cccc([N+](=O)[O-])c1 (stereo unspecified)	i	8.7%	-21.3	?	i
COCc1cc(=O)n2[nH]c(C)c(-c3ccc(Cl)cc3)c2n1	?	nt	35.7	nt	?
Cc1cc(N/N=C/c2ccccc2O)c2ccccc2n1	?	?	-62.8*	11.6µM*	13µM*
O=C(O)[C@H](Cc1ccccc1)NC(=O)N1CCN(c2cccc(C(F)(F)F)c2)CC1	i	-22.2%	-2.2	-0.6%	i
O=C1Nc2ccc([N+](=O)[O-])cc2OC1CCN1CCN(Cc2ccc3c(c2)OCO3)CC1 (stereo unspecified)	i	-0.7%	-50.6*	-2.4%	i
Cn1c(=O)n(Cc2ccccc2)c(=O)c2c1nc1n2CCCN1CCc1ccccc1	2.31µM*	4.1%	18.6	?	i
Cc1cccc(-c2cc(C(=O)NCc3ccccn3)c3ccccc3n2)c1	5.8µM*	-0.9%	-22.6	26.4%	i
